Compound activity: PubChem BioAssay, Broad Institute
In the library only some 4% were active in any assay of this set; here they are far more common.
Wnt bcat act: activates Wnt/beta-catenin signaling in a reporter cell assay; activator, plate reader; activation, % at 9.35 µM; actives 1.2% (n = 300,000); AID 743398; in the data active means activation above about 30%, passing the limit was not always enough;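 further: 0% = neutral control wells and 100% = positive control wells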
MITF act: MITF TRPM1 promoter activation in melanoma cells | activation, % at 12.5 µM | SK-MEL-5 TRPM1-promoter luciferase, 24 h; % of positive control, neutral wells = 0 | actives 0.75% (n = 300,000) | AID 588334;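 active means mean activation of at least 80% with every replicate also reaching 80%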;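 further: 0% = neutral control wells and 100% = parthenolide positive control wells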
TRPM1 prom inh: inhibitors of MITF-driven TRPM1 promoter in melanoma cells | actives 0.83% (n = 330,000) | inhibition, % at 12.5 µM | SK-MEL-5 TRPM1 promoter luciferase, 24 h;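 active means mean inhibition across replicates of 60% or more, whatever share of single replicates reaches that level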
esBAF inh: SWI/SNF esBAF complex inhibition; mouse ES cells, Bmi1-luciferase knock-in reporter, 24 h; 100% = twice the neutral-well signal; reporter increase, % at 12.5 µM; actives 2% (n = 350,000); AID 602393; in the data active means activation above about 40%;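 further: 0% = median of the plate's neutral control wells and 100% = double that signal; a rise in the Bmi1 reporter signal indicates esBAF inhibition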
LMP1 NFkB inh: reduces LMP1-driven NF-kappaB luciferase signal; LMP1-induced NF-kappaB luciferase reporter cells, luminescence; inhibition, % at 12.5 µM; actives 0.69% (n = 350,000); AID 504558; in the data active means inhibition above about 41%;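 further: 0% = neutral control wells and 100% = reference inhibitor control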
Statin myotox sup: suppressors of simvastatin-induced myotoxicity in C2C12 myotubes. ATP luminescence, 48 h; scaled: DMSO 0, geranylgeraniol control 100. rescue of ATP level, % at 7.49 µM. actives 0.78% (n = 330,000). AID 602340;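 active means mean ATP rescue above about 67%, or every replicate alone reaching that limit, limit read from the data, passing the limit was not always enough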;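 further: myotubes were challenged with 10 µM simvastatin during compound exposure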
* marks the source's active call; other numbers are inactive results; ? = inconclusive; nt = not tested or not shown; ! = a repeat was not active.

SMILES	Wnt bcat act	MITF act	TRPM1 prom inh	esBAF inh	LMP1 NFkB inh	Statin myotox sup
Nc1ccn([C@@H]2O[C@H](CO)[C@@H](O)C2O)c(=O)n1 (stereo partly drawn)	-1	-17	18	-42	47*	6
O=S1(=O)C=C(Sc2nnc(-c3ccccc3)o2)c2ccccc21	nt	-95	96*	-79	8	-564
CN(CCCS(=O)(=O)[O-])c1ccc(/C=C/c2ccc3ccccc3[n+]2C)cc1	-2	11	-5	13	-3	-1
COc1cc(C=NNc2ccccc2)ccc1OC(=O)c1ccccc1	17	nt	nt	41*	-22	60
C[C@@H]1CN([C@@H](C)CO)C(=O)c2cc(C#CC3CC3)cnc2O[C@@H]1CN(C)S(=O)(=O)c1cccc(F)c1	nt	nt	nt	17	nt	-15
Fc1ccccc1CSc1nnc(-c2cccs2)o1	42*	106*	-91	nt	-30	nt
Cc1ccc(OCc2ccc(C(=O)NNC(=S)NCC3CCCO3)o2)c([N+](=O)[O-])c1 (stereo not drawn)	1	-11	14	-4	1	-3
CCOC(=O)c1c(-c2ccc(OC)cc2)csc1/N=C/C1=C(O)CCCC1=O	nt	4	-4	nt	53*	nt
Cc1nnc(Sc2nc3c(c(=O)n(C)c(=O)n3C)n2Cc2ccccc2Cl)s1	-5	7	-7	-8	-2	118*
O=C(Cc1cccs1)Nc1ccc(S(=O)(=O)N2CCCC2)cc1	-1	17	-12	-10	-9	0
O=C(Nc1ccc(NC(=S)NC(=O)c2ccco2)cc1)c1ccc(Br)cc1	-9	nt	nt	-13	6	11
O=C(COn1nnc2ccccc21)NCC1CCCCC1	36*	nt	-35	53*	-21	nt
COCC(=O)N(C)C[C@H]1Oc2ncc(C#CC3(O)CCCC3)cc2C(=O)N([C@@H](C)CO)C[C@@H]1C	nt	nt	nt	1	nt	15
COC(=O)c1ccc(Nc2nc(N3CCOCC3)nc(N3CCOCC3)n2)cc1	1	93*	-90	-6	-3	-13
O=C1CCCN1C(=O)COc1cc(F)ccc1[N+](=O)[O-]	-2	2	-3	-3	-4	-6
O=C(NCCCN1CCCC1=O)c1cccs1	nt	-5	2	-4	-4	10
CC(C)CCNC(=O)C(=O)NCCC1=CCCCC1	-1	19	-10	8	-3	-2
CCC(NC(=O)c1cc(COc2c(F)cccc2F)on1)c1ccncc1 (stereo not drawn)	nt	17	-17	9	8	-9
c1ccc(CCNc2nc(-c3ccccn3)nc3ccccc23)cc1	29	nt	29	nt	46*	nt
COc1ccc2c(c1)CC/C(=C\Nc1ccc3c(c1)OCO3)C2=O	26	?	-78	53*	-43	-17
COc1cccc(NC(=O)CN2CCN(S(=O)(=O)c3ccc(F)cc3)CC2)c1	-3	-7	4	-3	-7	-46
CCN(CC)S(=O)(=O)c1ccc(NC(=O)CC(NC(C)=O)c2ccccc2)cc1 (stereo not drawn)	1	9	-6	-9	4	5
CC(=O)CC(=O)Nc1ccc(Cl)cn1	1	-2	2	nt	-1	nt
Cc1ccsc1/C=C1\SC(N)=NC1=O	nt	5	-4	nt	50*	nt
CC(C)(C)c1ccc(NC(=O)Nc2ccc(OCC(=O)N3CCOCC3)cc2)cc1	11	90*	-84	nt	1	nt
SMILES	Wnt bcat act	MITF act	TRPM1 prom inh	esBAF inh	LMP1 NFkB inh	Statin myotox sup
Cc1nc(-c2ccc(NC(=O)c3ccco3)cc2)cs1	-9	-70	73*	-77	64*	-122
NCc1c(O)ccc2ccccc12	2	nt	nt	nt	nt	nt
O=C(c1cccc(COc2cccc3ccccc23)c1)N1CCCC1	?	nt	-27	74*	10	-28
COc1cc(/C=C2\SC(N)=NC2=O)cc(OC)c1	-2	4	-4	-15	-5	-3
C=CCc1ccccc1OCCCCN1CCCC1	nt	-8	6	-1	-3	80*
Cc1ccc(C)c(N2CCN(C(c3ccc(N(C)C)cc3)c3nnnn3C(C)(C)C)CC2)c1 (stereo not drawn)	nt	-2	9	1	6	6
O=C(CC1CC1)N1CC[C@@H]2[C@H](CO)Nc3ccc(-c4ccccc4)cc3[C@@H]21	nt	nt	nt	-1	nt	-2
Cn1cc(C(=O)Nc2ccc(F)c(F)c2)cn1	-2	nt	-14	0	-8	90*
COc1ccc(S(=O)(=O)N(C)C[C@@H]2OCCCC[C@@H](C)Oc3ccc(NS(=O)(=O)c4ccc(F)cc4)cc3C(=O)N([C@H](C)CO)C[C@@H]2C)cc1	nt	nt	nt	5	nt	2
Cn1sc(NC(=O)c2ccc(Cl)cc2)nc1=O	21	nt	-29	46*	-4	0
CCN(C[C@H]1N[C@@](CC)(C(=O)OC)[C@H]2C(=O)N(Cc3ccccc3)C(=O)[C@@H]12)S(=O)(=O)c1ccc(-c2ccccc2)cc1	-4	-1	3	-6	-7	-25
COC(=O)C1C=CC(OC2OC(COC(C)=O)C(OC(C)=O)C(OC(C)=O)C2OC(C)=O)n2c(=O)n(-c3ccccc3)c(=O)n21 (stereo not drawn)	-3	-94	95*	nt	-4	nt
CCOc1ccc(NC(=O)C(C)Sc2nnnn2C)cc1 (stereo not drawn)	nt	-2	0	4	-5	0
CCOc1cc(-c2sc(Nc3ccccc3)n[n+]2C)ccc1OC	-5	7	-6	-4	81*	1
CCCOC(=O)c1ccc(NC(=O)c2ccc(Br)o2)cc1	6	47	-56	nt	-4	nt
CCOC(=O)c1c(SC)n(-c2ccccc2)c(=S)n(-c2ccccc2)c1=O	-3	-7	10	3	-10	-9
Cc1cc(C(=O)Nc2cccc(C(=O)O)c2)oc1C	-4	-85	87*	-60	66*	-25
Cc1ccc(NC(=O)CN(C)S(=O)(=O)c2cccs2)c(Br)c1	1	11	-15	32	-1	0
CCc1c(Cl)nc(N)nc1Nc1ccccc1Cl	-1	-2	-5	2	5	3
O=[N+]([O-])c1c(NCCO)cc(N2CCCCCC2)c2nonc12	2	3	-5	6	-1	8
Cc1ccc(S(=O)(=O)N2CCOCC2)cc1C(=O)OCC(=O)c1c(N)n(C)c(=O)n(C)c1=O	-2	10	-5	-4	6	-9
Cc1cccc(OCCCC(=O)Nc2ccc(S(N)(=O)=O)cc2)c1	36*	-1	1	-2	12	-3
